MBNL1-CUG inh: MBNL1-poly(CUG) RNA binding inhibition | Q9NR56 | TR-FRET MBNL1-His/biotin-(CUG)12 binding, 665/545 ratio | Potency, µM (doses to about 57.5 µM), usual class: inhibitors | 280,000 compounds, 0.036% hits | AID 2675; active = well fitted inhibition curve with a large enough effect in the signal ratio, with a control signal flat, not every such curve was filed as active; inconclusive = small, poorly fitted or top-dose-only effect, or effect the other way, or a change in a side signal; inactive = no such curve, though single readings can be large or run the other way; the % refers to the signal ratio
Target sequence (Q9NR56 whole entry, looked up): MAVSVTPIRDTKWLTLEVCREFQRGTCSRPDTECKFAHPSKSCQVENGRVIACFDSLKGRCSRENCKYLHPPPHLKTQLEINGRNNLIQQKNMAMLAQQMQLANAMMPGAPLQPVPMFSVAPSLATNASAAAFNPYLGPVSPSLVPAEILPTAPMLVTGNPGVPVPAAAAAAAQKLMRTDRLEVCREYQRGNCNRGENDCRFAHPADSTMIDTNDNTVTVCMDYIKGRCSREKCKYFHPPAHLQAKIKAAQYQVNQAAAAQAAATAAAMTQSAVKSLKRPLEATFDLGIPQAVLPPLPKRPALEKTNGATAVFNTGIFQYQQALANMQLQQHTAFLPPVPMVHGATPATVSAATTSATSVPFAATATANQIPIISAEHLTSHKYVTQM
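Ratiometric TR-FRET (665 over 545 nm, excitation 340 nm) tracks disruption of MBNL1-His/biotin-(CUG)12 complex after 60 min at room temperature, with compounds at 92 nM to 58 uM final.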
Akt phos inh: Akt phosphorylation inhibition | Neuro2A IGF-stimulated pAkt S473 HTRF, 20 min; stronger effect = lower value | activity change, % for hits at 50 µM | 360,000 compounds, 0.32% hits; in the data active = activity change below about -80%; inconclusive = mostly about -51% to -80%
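Neuro2A cells in DMEM with 0.5% FBS, overnight at 37 deg C, given compound at single 50 µM final, then IGF (6 nM final) for 20 min at 37 deg C. Lysed; phospho-Akt Ser473 by HTRF after 24 h, 665/615 ratio.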
Menin-MLL TR inh: menin-MLL binding inhibition, Texas Red mutant peptide. Potency, µM (series often up to 61.6 µM), usual class: inhibitors. Menin + Texas Red MLL mutant peptide, fluorescence polarization. AID 1768. 270,000 compounds, 0.23% hits. O00255; active = well fitted inhibition curve with a large enough effect in the polarisation, with a control signal flat, not every such curve was filed as active; inconclusive = small, poorly fitted or top-dose-only effect, or effect the other way, or a change in a side signal; inactive = no such curve, though single readings can be large or run the other way; the % refers to the polarisation
Menin MLL FP FL: inhibitors of human menin-MLL interaction, wild-type MLL peptide. 290,000 tested, under 10 active. FP activity change, % at 61.4 µM. Fluorescence polarization, fluorescein-MLL peptide displacement from menin; active = well fitted curve in the direction sought with a large enough effect in the polarisation, not every such curve was filed as active; inconclusive = small, poorly fitted or top-dose-only effect, or effect the other way, or a change in a side signal; inactive = no such curve, though single readings can be large or run the other way; the % refers to the polarisation
CXXC DNA block: blocks binding of human MLL CXXC domain to DNA. 290,000 compounds, 0.037% hits. MLL-CXXC / FITC-HOXA9 DNA fluorescence polarization. Q03164. Potency, µM (series often up to 115 µM), most hits filed as inhibitors; active = well fitted inhibition curve with a large enough effect in the polarisation, with a control signal flat, not every such curve was filed as active; inconclusive = small, poorly fitted or top-dose-only effect, or effect the other way, or a change in a side signal; inactive = no such curve, though single readings can be large or run the other way; the % refers to the polarisation
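Purified MLL-CXXC (added from a 7 uM solution) was preincubated 5 min at ambient with pinned compounds in 50 mM Tris-HCl pH 7.5, 50 mM NaCl, 1 mM DTT, 0.05% BSA. Fluorescein-labeled HOX-A9 DNA (50 nM solution) followed, 30 min, then polarization read.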
S-ASM inh: blocks human secretory acid sphingomyelinase | P17405 | placental ASM, HMU-PC fluorogenic substrate, 60 min | Potency, µM (titrated, usually from 57.5 µM), actives largely listed as inhibitors | 340,000 compounds, 0.006% hits
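HMU-PC0 cleavage (9 uM final) by human placental ASM, 60 min at 37 °C following 10 min compound exposure at RT; stopped at pH 10, fluorescence Ex 386/Em 447 nm.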
MLL CXXC FP-Fl: inhibitors of human MLL CXXC domain-DNA interaction. shares compounds with CXXC DNA block. MLL CXXC-DNA binding, fluorescein FP. Potency, µM (top dose mostly 345 µM), most hits filed as inhibitors. 200 compounds, 70% hits; also: nearly all actives have a fitted effect of over 80% in size
MLL CXXC FP-TR: MLL CXXC-DNA interaction inhibition, Texas Red FP; MLL CXXC-DNA binding, Texas Red fluorescence polarization; Potency, µM (series often up to 345 µM), actives largely listed as inhibitors; 200 compounds, 40% hits; shares compounds with CXXC DNA block; also: nearly all actives have a fitted effect of over 75% in size
MLL CXXC HTRF: inhibitors of human MLL CXXC domain-DNA interaction, HTRF format. shares compounds with CXXC DNA block. MLL CXXC-DNA binding, HTRF, biochemical. Potency, µM (doses to about 172 µM), actives largely listed as inhibitors. 210 compounds, 30% hits. AID 624162; also: nearly all actives have a fitted effect of over 80% in size
Numbers stand for hits; i = inactive; ? = inconclusive; nt = no result given. An excerpt weighted towards active compounds, which were near 0.45% of everything screened. Unless noted, calls follow the shape of the dose curve; as a rule, active = well fitted inhibition curve with a large enough effect; inconclusive = small, poorly fitted or top-dose-only effect; inactive = no such curve, though single readings can be large or run the other way.

SMILES	MBNL1-CUG inh	Akt phos inh	Menin-MLL TR inh	Menin MLL FP FL	CXXC DNA block	S-ASM inh	MLL CXXC FP-Fl	MLL CXXC FP-TR	MLL CXXC HTRF
Cc1ccc(S(=O)(=O)NC2OC(=O)C(Cl)=C2Cl)cc1 (stereo not drawn)	i	i	i	i	?	i	89µM	142µM	49µM
CCc1cccc(NC(=O)CSC2=NS(=O)(=O)c3ccccc32)c1	i	i	i	i	32µM	i	89µM	113µM	15µM
N#C/C(=C\c1cccs1)C(=O)c1ccccc1Cl	i	i	nt	i	22µM	i	18µM	71µM	?
CN(C)c1ccc(/C=C2\SC(=S)N(Nc3ncc(C(F)(F)F)cc3Cl)C2=O)cc1	i	i	?	?	3.2µM	i	1.1µM	113µM	i
O=C(Nc1ccc(O)cc1)c1ccc(NC(=O)c2cccs2)cc1	i	i	i	i	i	i	nt	nt	nt
C=CCn1c(N)c(C(=O)N2CCOCC2)sc1=S	i	i	i	i	i	i	nt	nt	nt
O=c1c(Cl)c2oc3ccccc3nc-2c2ccccc12	i	i	?	?	32µM	i	113µM	?	i
COc1cccc(/C=C2/C(=O)NN(c3ccc(Br)cc3)C2=O)c1O	?	i	?	i	?	i	100µM	?	i
CCOC(=O)C(C(=O)OCC)c1cc(Br)c2noc3c2c1C(=O)c1ccccc1-3	?	i	?	?	32µM	i	10µM	40µM	?
CCc1nnc(NC(=O)CSc2nnc(-c3ccc(NS(=O)(=O)c4ccccc4)cc3)o2)s1	?	i	i	i	?	i	?	i	i
CC(=O)N/N=C/c1cc(C(C)(C)C)cc(/C=N/NC(C)=O)c1O	i	i	i	?	?	i	i	i	i
CCOC(=O)C1=CCN(S(=O)(=O)c2ccc(Cl)cc2)C1c1ccc(C)cc1 (stereo not drawn)	nt	i	nt	nt	nt	nt	nt	nt	nt
COc1ccc(C2=N[C@@H](C(C)C)CO2)cc1	nt	nt	i	?	nt	nt	nt	nt	nt
N#CC1(C#N)C(c2ccccc2)OC23CCCCCC2C1(C#N)C(=N)O3 (stereo not drawn)	i	i	i	i	50µM	i	50µM	?	i
COC(=O)c1ccccc1NC1=C/C(=N\S(=O)(=O)c2ccc(C(=O)O)cc2)c2ccccc2C1=O	?	i	nt	nt	16µM	i	5µM	142µM	i
CC(C)(C)OC(=O)N[C@H](Cc1ccccc1)C(=O)N1CCC[C@@H]1C(=O)O	i	i	i	i	i	i	nt	nt	nt
COc1ccc(/C=N/NC(=O)CN2CCS(=O)(=O)CC2)cc1	i	i	i	i	i	i	nt	nt	nt
Cc1ccc(Sc2ccc(/C=C3/C(=O)NN(c4ccccc4)C3=O)o2)cc1	i	i	nt	i	?	i	8µM	i	i
COC(=O)NCc1ccc(Cl)c(Cl)c1	i	i	i	i	i	i	nt	nt	nt
CCOc1ccccc1NC(=O)C(C)CC (stereo not drawn)	i	i	i	i	?	i	nt	nt	nt
NS(=O)(=O)c1ccc(NC(=O)c2c(Cl)cccc2Cl)cc1	i	i	i	i	?	i	?	?	i
Cc1nc2ccccc2c(C)c1CC(=O)OC(C)C(=O)NC1(C#N)CCCCC1 (stereo not drawn)	nt	i	nt	nt	nt	i	nt	nt	nt

Bioassay records (PubChem BioAssay)
